According to PubChem BioAssay (NCATS):
Values without a mark were called inactive. Calls come from the whole dose curve; as a rule, active = well fitted curve in the direction sought with a large enough effect; inconclusive = small, poorly fitted or top-dose-only effect, or another doubt; inactive = no such curve, though single readings can be large; an effect the other way counts as inactive or inconclusive. Inconclusive results are not listed.

Experiment: Cellular Toxicity (caspase-3) N2a (AID 665);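 note: compound exposure lasted 16 h at 37 °C before readout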
Details: N2a cells, luminescence, normalized: DMSO 0%, 10 µM staurosporine 100%; series mostly up to 92.2 µM; caspase-3 activation: at the top concentration
Method in brief: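 Caspase-3/7 activation measured as luminescence from Caspase-Glo reagent (1 h, room temperature) after 16 h compound exposure of mouse N2a cells. AC50 values from Hill-equation concentration-response, scaled between DMSO and 10 uM staurosporine.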

Going from `Nc1cccc(N)c1` to `CCOc1cccc(N)c1`, the “caspase-3 activation” value rises from -3.73% to 5.65%.

Going from `O=CNc1ccccc1` to `CNc1ccccc1`, the “caspase-3 activation” value falls from -0.0609% to -2.19%.

First: O=[N+]([O-])c1cccc(Cl)c1
Second: O=[N+]([O-])c1ccc(Cl)cc1Cl
The “caspase-3 activation” value of the first is lower: -1.27% for the first, -0.598% for the second.

Going from `ON=C1CCCCC1` to `C1COC1`, the “caspase-3 activation” value falls from 3.44% to -2.06%.

First: C=C(C)C(N)=O
Second: C=C(C)C(=O)OCCCCCCCCCC
The “caspase-3 activation” value of the first is higher: -2.81% for the first, -3.64% for the second.

Compared with `Nc1c(Cl)cc(Cl)cc1Cl`, `O=[N+]([O-])c1c(Cl)cc(Cl)cc1Cl` is lower in “caspase-3 activation” value: 0.912% for the first, -1.86% for the second.

First: Nc1ccc(F)cc1F
Second: Nc1cccc(C(F)(F)F)c1
The “caspase-3 activation” value of the first is higher: 1.82% for the first, 1.3% for the second.

Compared with `CCc1ccccc1O`, `CNC(=O)c1ccccc1` is lower in “caspase-3 activation” value: 0.349% for the first, -1.72% for the second.

First: CCOC(=O)OCC
Second: C=CC(=O)OCCCC
The “caspase-3 activation” value of the first is lower: -2.27% for the first, 2.13% for the second.

Going from `CCCOCC(C)O` (stereo unspecified) to `CCCCC(CC)COCC1CO1` (stereo unspecified), the “caspase-3 activation” value falls from 0.509% to -1.84%.

Compared with `CCCC(Cl)CCCC(Cl)CCC(Cl)CCC(Cl)CCC(Cl)CCCC(Cl)CCC` (stereo unspecified), `CCCCCCCN` is higher in “caspase-3 activation” value: -4.47% for the first, -0.984% for the second.

Going from `Cc1cccc(C(=O)O)c1` to `O=C(O)c1ccccc1[N+](=O)[O-]`, the “caspase-3 activation” value rises from -6.71% to 2.22%.

Compared with `Cc1ccc2cccnc2c1`, `Cc1ccc(C)c([N+](=O)[O-])c1` is higher in “caspase-3 activation” value: 1.39% for the first, 5.73% for the second.

Compared with `CCN(C(=O)N(CC)c1ccccc1)c1ccccc1`, `c1ccc(Nc2ccccc2)cc1` is lower in “caspase-3 activation” value: -1.62% for the first, -3.49% for the second.

First: O=[N+]([O-])c1ccc2nc[nH]c2c1
Second: O=c1[nH][nH]c(=O)c2cc([N+](=O)[O-])ccc12
The “caspase-3 activation” value of the first is lower: -4.35% for the first, -2.74% for the second.

First: O=Cc1cccc(Br)c1
Second: Cc1ccc(Br)cc1
The “caspase-3 activation” value of the first is lower: -2.63% for the first, -1.42% for the second.

Going from `C=CCn1c(=O)n(CC=C)c(=O)n(CC=C)c1=O` to `CCCCCCCCC/C=C/CC1CC(=O)OC1=O` (stereo unspecified), the “caspase-3 activation” value rises from -2.27% to 1.37%.

Going from `Nc1nc(CC(=O)O)cs1` to `OC/C(Br)=C(\Br)CO`, the “caspase-3 activation” value rises from -3.03% to -1.32%.

In the case of `Cc1ccccc1C#N`, the “caspase-3 activation” value is reported as 0.152%.

Experiment: Cellular Toxicity (caspase-3) NIH 3T3 (AID 666);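 note: caspase signal read after 16 h compound exposure; 0% = DMSO basal and 100% = 100 µM tamoxifen stimulation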
Details: NIH 3T3 caspase-3 activation, apoptosis/toxicity, 0% DMSO, 100% is 100 µM tamoxifen; series mostly up to 92.2 µM; caspase-3 activation: at the top concentration
Method in brief: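 Caspase-Glo 3/7 luminescence reported caspase activation in 1000 NIH 3T3 cells/well after 16 h compound exposure at 37 C. DMSO set basal and 100 uM tamoxifen set 100% stimulation; concentration-response modeled with the Hill equation for AC50.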

Going from `Nc1cccc(N)c1` to `CCOc1cccc(N)c1`, the “caspase-3 activation” value falls from 0.967% to -3.64%.

First: ON=C1CCCCC1
Second: C1COC1
The “caspase-3 activation” value of the first is lower: -0.958% for the first, 1.59% for the second.

Compared with `C=C(C)C(N)=O`, `C=C(C)C(=O)OCCCCCCCCCC` is higher in “caspase-3 activation” value: -4.24% for the first, 2.9% for the second.

Going from `Cc1cc(C)c(N)cc1C` to `Nc1c(Cl)cc(Cl)cc1Cl`, the “caspase-3 activation” value rises from -2.33% to 2.97%.

Compared with `Nc1ccc(F)cc1F`, `Nc1cccc(C(F)(F)F)c1` is lower in “caspase-3 activation” value: -2.15% for the first, -2.43% for the second.

Compared with `CNc1ccccc1`, `CNC(=O)c1ccccc1` is lower in “caspase-3 activation” value: 1.69% for the first, -1.3% for the second.

Going from `CCc1ccccc1O` to `O=C(O)c1ccccc1[N+](=O)[O-]`, the “caspase-3 activation” value falls from 3.27% to 0.79%.

First: CCOC(=O)OCC
Second: C=CC(=O)OCCCC
The “caspase-3 activation” value of the first is lower: -0.337% for the first, 1.24% for the second.

Compared with `CCCOCC(C)O` (stereo unspecified), `CCCCC(CC)COCC1CO1` (stereo unspecified) is higher in “caspase-3 activation” value: -1.93% for the first, -1.89% for the second.

Going from `O=[N+]([O-])c1c(Cl)cc(Cl)cc1Cl` to `O=[N+]([O-])c1ccc(Cl)cc1Cl`, the “caspase-3 activation” value rises from 0.656% to 0.795%.

Compared with `CCCC(Cl)CCCC(Cl)CCC(Cl)CCC(Cl)CCC(Cl)CCCC(Cl)CCC` (stereo unspecified), `CCCCCCCN` is higher in “caspase-3 activation” value: -1.13% for the first, -0.285% for the second.

First: Cc1cccc(C(=O)O)c1
Second: O=Cc1cccc(Br)c1
The “caspase-3 activation” value of the first is lower: -17% for the first, -3.51% for the second.

Compared with `CC(=O)c1nccs1`, `Nc1nc(CC(=O)O)cs1` is higher in “caspase-3 activation” value: -5.54% for the first, 0.967% for the second.

Compared with `CCN(C(=O)N(CC)c1ccccc1)c1ccccc1`, `c1ccc(Nc2ccccc2)cc1` is higher in “caspase-3 activation” value: -0.198% for the first, 1.41% for the second.

Going from `O=[N+]([O-])c1ccc2nc[nH]c2c1` to `O=c1[nH][nH]c(=O)c2cc([N+](=O)[O-])ccc12`, the “caspase-3 activation” value falls from 1.25% to -2.57%.

First: C=CCn1c(=O)n(CC=C)c(=O)n(CC=C)c1=O
Second: CCCCCCCCC/C=C/CC1CC(=O)OC1=O (stereo unspecified)
The “caspase-3 activation” value of the first is lower: -1.25% for the first, 0.0904% for the second.

Going from `Cc1ccc(Br)cc1` to `Cc1ccccc1C#N`, the “caspase-3 activation” value falls from -3.05% to -6.58%.
